# PubChem BioAssay (NCATS)
# Inconclusive results are not listed. Values without a mark were called inactive. Active and inactive are the calls of the source. Calls follow the shape of the dose curve; as a rule, active = well fitted inhibition curve with a large enough effect; inconclusive = small, poorly fitted or top-dose-only effect; inactive = flat fitted curve, though single readings scatter.
# Biological target: Aldehyde dehydrogenase, mitochondrial (Homo sapiens) (UniProt P05091)
# Experiment: qHTS for Inhibitors of the Aldehyde Dehydrogenase Family (ALDH2) Primary screen (AID 2061308);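 also: plate controls were vehicle for no effect and reference inhibitor for full effect; nearly all actives have a fitted effect of over 55% in size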
# Conditions: ALDH2 enzyme inhibition qHTS, 1536-well; series mostly up to 56 µM; activity change, negative = inhibition: at the top concentration
SMILES,"activity change, negative = inhibition",Potency
COC(=O)[C@@H]1C2CC3c4[nH]c5ccccc5c4CCN3CC2CC[C@@H]1O (stereo not given in full),0%,–
CCc1ccc2oc(=O)cc(CN3CCN(c4ccccc4F)CC3)c2c1,5.6%,–
COc1ccccc1NC(=O)c1ccc2ccccc2c1,5.16%,–
Cc1cccc(CNc2ncnc3ccc(-c4cccnc4)cc23)c1,-5.99%,–
Cc1ccc(S(=O)(=O)Nc2ccc(C(=O)Nc3nc(-c4ccccc4)cs3)c(Cl)c2)cc1,-4.36%,–
C/C(=C\c1ccc2c(c1)OCCO2)C1Nc2cccc3cccc(c23)N1,-1.55%,–
C[C@@H]1CN(S(=O)(=O)c2ccc3c(c2)OCCO3)CCN1S(=O)(=O)c1c(F)cccc1F,2.59%,–
COc1ccccc1C1=Nn2c(nnc2-c2ccccc2C)SC1,–,inactive
COc1ccc(-c2nnc3n2N=C(c2c(OC)cccc2OC)CS3)cc1,6.03%,–
O=c1ccc2ccc(OCCCCN3CCN(c4cccc5sccc45)CC3)cc2[nH]1,3.31%,–
Cc1nc(NCc2ccccc2)c2nc(-c3ccccc3)n(CCCN3CCOCC3)c2n1,-0.333%,–
COc1cc(O)c(C(CC(=O)N2CCC[C@H](C)C2)c2ccc3c(c2)OCO3)c(OC)c1 (stereo not given in full),-4.01% [at 114 µM],–
Cc1ccc(S(=O)(=O)Nc2cnccc2C(=O)Nc2ccccc2)cc1,13.3%,–
Cc1cc2c(s1)c1cnn(Cc3ccc(F)cc3F)c(=O)c1n2C,17.6%,–
O=C(Cc1ccc(Cl)c(Cl)c1)Nc1ccc([S+](=O)([O-])Nc2ccc3[nH]ccc3c2)cc1,-4.02%,–
CNc1oc(-c2ccc(-c3ccccc3)cc2)nc1C#N,-3.73%,–
NCCCCNc1ncnc2ccc(-c3ccc4c(c3)OCO4)cc12,13.5%,–
CC(=O)O[C@@H]1CC[C@@]2(C)C(CC[C@]3(C)C2[C@H](O)C=C2[C@H]4[C@@H](C)[C@H](C)CC[C@]4(C)CC[C@]23C)[C@@]1(C)C(=O)O (stereo not given in full),4.65% [at 28 µM],–
O=[N+]([O-])c1cccc(CSc2nc3ncc(Br)cc3[nH]2)c1,-3.94%,–
Cc1noc(-c2ccc(-c3ccc(CC(=O)O)cc3)cc2)c1NC(=O)O[C@H](C)c1ccccc1Cl,-2.5%,–

SMILES,"activity change, negative = inhibition",Potency
CN(c1ccc(NC(=O)Nc2ccccc2)cc1)S(=O)(=O)c1cnn(-c2ccc(F)cc2)c1,-11.9%,–
Cc1cc2c(s1)c1cnn(Cc3ccccc3F)c(=O)c1n2Cc1ccccc1F,6.2%,–
COc1ccnc(NC(=S)N2CCN(c3cc(C(F)(F)F)cc(C(F)(F)F)c3)CC2)c1,7.12%,–
COc1cc(O)c(C(CC(=O)N2CCCC(C)C2)c2ccc(C)cc2)c(OC)c1 (stereo not given),6.35%,–
CC(C)c1ccccc1-c1ncc(F)c(NCC2CCN(c3cnccn3)C2)n1 (stereo not given),-19.8%,–
Cc1ccc(OCCCn2c(CCNC(=O)C3CCCCC3)nc3ccccc32)cc1,-9.91%,–
COc1ccc(C2Nc3ccccc3C(=O)N2Cc2ccco2)cc1COc1c(C)cc(NC(C)=O)cc1C (stereo not given),-20.5%,–
COc1cccc(C2=Nn3c(nnc3-c3cc(OC)ccc3OC)SC2)c1,11.6%,–
CC(=O)NCc1cc(Cl)c2cccnc2c1O,2.63%,–
CCCn1c(C)nc2c(NCCO)nc(C)nc21,2.48%,–
CC1=C(C(=O)Nc2nc3ccccc3s2)C2(CCCC2)N=C(Nc2nc3ccccc3o2)N1,3.98%,–
CCCn1c(-c2ccc(F)cc2)nc2c(NC3CCN(Cc4ccccc4)CC3)nc(C)nc21,0.954%,–
COc1ccc(C2=Nn3c(nnc3-c3ccccc3F)SC2)cc1OC,7.93%,–
CO[C@H]1C[C@@H]2CC[C@@H](C)[C@@](O)(O2)C(=O)C(=O)N2CCCC[C@H]2C(=O)O[C@H]([C@@H](C)C[C@@H]2CC[C@@H](O)[C@H](OC)C2)CC(=O)[C@H](C)/C=C(\C)[C@@H](O)[C@@H](OC)C(=O)[C@H](C)C[C@H](C)/C=C/C=C/C=C/1C,-12.8%,–
O=C(Nc1ccc(-c2nc3ccccc3[nH]2)cc1)c1ccc2cc[nH]c2c1,3.39%,–
O=C(Nc1cccc(C(F)(F)F)c1)Nc1nnc(-c2ccncc2)s1,1.73%,–
FC(F)(F)c1cccc(-c2nc(NCc3ccc(-c4ccnc(C(F)(F)F)c4)cc3)c3ccccc3n2)c1,7.89%,–
N#Cc1cc(NC(=O)Nc2nnc(-c3ccncc3)s2)ccc1Br,-8.25%,–
COc1ccc(N2C[C@]34C=C[C@H](O3)C(C(=O)O)C4C2=O)cc1 (stereo not given in full),0.123%,–
COc1ccc(NS(=O)(=O)c2ccc(C)cc2)cc1C(=O)Nc1nc(-c2ccccc2)cs1,12.3%,–
